Laboratory results as given in PubChem BioAssay (Tox21).
Inconclusive results are not listed. Active and inactive are the calls of the source. Unless noted, calls come from the whole dose curve.

How the values were obtained:
[1] = qHTS assay to identify small molecule agonists of the peroxisome proliferator-activated receptor delta (PPARd) signaling pathway - cell viability counter screen (AID 743211; active = well fitted curve in the direction sought with a large enough effect in the repeat runs; an effect the other way counts as inactive or inconclusive; note: nearly all actives have a fitted effect of over 55% in size)
Procedure, shortened: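 Tox21 library compounds, delivered in DMSO, were incubated 17 h with PPARd-bla HEK293H cells; cytotoxicity was taken from CellTiter-Glo luminescence read 30 min after reagent addition.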

[2] = target: Peroxisome proliferator-activated receptor delta (Homo sapiens) (UniProt Q03181); assay: qHTS assay to identify small molecule agonists of the peroxisome proliferator-activated receptor delta (PPARd) signaling pathway (AID 743212);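 note: HEK293H cells with PPARd UAS beta-lactamase reporter GeneBLAzer system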
Chain of Peroxisome proliferator-activated receptor delta (Homo sapiens) (Q03181 whole entry, looked up): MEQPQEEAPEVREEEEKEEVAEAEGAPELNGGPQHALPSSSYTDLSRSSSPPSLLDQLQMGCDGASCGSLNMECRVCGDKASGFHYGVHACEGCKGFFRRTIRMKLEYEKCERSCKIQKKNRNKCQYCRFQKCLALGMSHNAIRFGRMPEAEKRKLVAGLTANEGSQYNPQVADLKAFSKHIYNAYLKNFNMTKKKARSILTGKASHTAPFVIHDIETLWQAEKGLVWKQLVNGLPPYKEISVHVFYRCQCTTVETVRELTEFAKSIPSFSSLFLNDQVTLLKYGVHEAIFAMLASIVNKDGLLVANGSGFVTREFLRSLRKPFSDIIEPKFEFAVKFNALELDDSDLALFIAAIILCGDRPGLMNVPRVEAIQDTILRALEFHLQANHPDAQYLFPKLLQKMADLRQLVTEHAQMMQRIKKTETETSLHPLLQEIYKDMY
Procedure, shortened: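 Quantitative high-throughput agonist screen in a HEK293H beta-lactamase reporter line under UAS control. Compounds in DMSO, at 37 C. Fluorescence read after 2 h with FRET substrate at room temperature.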

[3] = qHTS assay to identify small molecule antagonists of the peroxisome proliferator-activated receptor delta (PPARd) signaling pathway - cell viability counter screen (AID 743213; active = well fitted curve in the direction sought with a large enough effect in the repeat runs; an effect the other way counts as inactive or inconclusive; note: nearly all actives have a fitted effect of over 50% in size)
Procedure, shortened: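 CellTiter-Glo was added to PPARd-bla HEK293H wells following 17 h compound treatment in the presence of 300 nM L165041. Luminescence was recorded after 30 min at room temperature.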

[4] = target: Peroxisome proliferator-activated receptor delta (Homo sapiens) (UniProt Q03181); assay: qHTS assay to identify small molecule antagonists of the peroxisome proliferator-activated receptor delta (PPARd) signaling pathway (AID 743215; active = well fitted inhibition curve with a large enough effect in the signal ratio in the repeat runs, not every such curve was filed as active; the % refers to the signal ratio;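 note: cells stimulated with agonist L165041 at 300 nM final during compound exposure; series mostly up to about 62 µM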)
Procedure, shortened: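 HEK293H UAS-bla, PPARd; agonist L165041 300 nM final with cpd in DMSO; 37 C 17 h; FRET substrate, RT 2 h; fluorescence intensity.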

[5] = qHTS assay to identify small molecule agonists of the farnesoid-X-receptor (FXR) signaling pathway - cell viability counter screen (AID 743218; active = well fitted curve in the direction sought with a large enough effect in the repeat runs; an effect the other way counts as inactive or inconclusive; note: nearly all actives have a fitted effect of over 45% in size)
Procedure, shortened: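 Parallel cytotoxicity test: compound-treated (16 h, 37 C) HEK 293T FXR-bla reporter cells were lysed with CellTiter-Glo and luminescence recorded.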

[6] = qHTS assay to identify small molecule antagonists of the farnesoid-X-receptor (FXR) signaling pathway - cell viability counter screen (AID 743221; active = well fitted cell-killing curve with a large enough effect in the repeat runs, not every such curve was filed as active; note: nearly all actives have a fitted effect of over 50% in size)
Procedure, shortened: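 Cytotoxicity is taken from ATP luminescence (CellTiter-Glo, 30 min, room temperature) in FXR-bla HEK 293T cells previously incubated 16 h at 37 C with compound and chenodeoxycholic acid at 50 uM final.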

[7] = target: Vitamin D3 receptor (Homo sapiens) (UniProt P11473); assay: qHTS assay to identify small molecule agonists of the vitamin D receptor (VDR) signaling pathway (AID 743222)
Chain of Vitamin D3 receptor (Homo sapiens) (P11473 whole entry, looked up): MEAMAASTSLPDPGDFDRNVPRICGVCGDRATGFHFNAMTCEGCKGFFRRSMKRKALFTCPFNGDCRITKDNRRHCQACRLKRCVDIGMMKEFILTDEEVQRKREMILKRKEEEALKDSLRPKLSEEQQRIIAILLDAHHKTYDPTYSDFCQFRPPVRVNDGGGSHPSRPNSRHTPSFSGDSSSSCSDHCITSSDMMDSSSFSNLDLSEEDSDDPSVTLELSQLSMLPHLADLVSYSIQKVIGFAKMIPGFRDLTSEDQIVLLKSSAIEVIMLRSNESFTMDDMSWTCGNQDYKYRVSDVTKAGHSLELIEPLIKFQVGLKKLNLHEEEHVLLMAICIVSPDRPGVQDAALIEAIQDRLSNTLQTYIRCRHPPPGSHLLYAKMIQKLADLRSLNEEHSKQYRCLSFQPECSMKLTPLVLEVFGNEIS
Procedure, shortened: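 In VDR-bla cells, compound-induced beta-lactamase expression is quantified by FRET substrate fluorescence. Treatment lasts 16 h at 37C; substrate develops 2 h at room temperature.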

[8] = target: Vitamin D3 receptor (Homo sapiens) (UniProt P11473); assay: qHTS assay to identify small molecule antagonists of the vitamin D receptor (VDR) signaling pathway (AID 743223; active = well fitted inhibition curve with a large enough effect in the signal ratio in the repeat runs, not every such curve was filed as active; the % refers to the signal ratio)
Procedure, shortened: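 Quantitative HTS in VDR-bla reporter cells stimulated with 1alpha,25-dihydroxyvitamin D3, 3 nM final. Compound exposure 16 h, 37C, 5% CO2. Read-out: beta-lactamase FRET substrate fluorescence, 2 h RT.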

[9] = qHTS assay to identify small molecule agonists of the vitamin D receptor (VDR) signaling pathway - cell viability counter screen (AID 743224; active = well fitted curve in the direction sought with a large enough effect in the repeat runs; an effect the other way counts as inactive or inconclusive; note: series mostly up to about 63 µM; nearly all actives have a fitted effect of over 50% in size)
Procedure, shortened: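 Plated VDR-bla cells (4 h, 37C) received compound, incubated 16 h, then LiveBLAzer substrate 2 h RT; CellTiter-Glo added afterwards, luminescence read at 30 min.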

[10] = qHTS assay to identify small molecule antagonists of the vitamin D receptor (VDR) signaling pathway - cell viability counter screen (AID 743225; active = well fitted curve in the direction sought with a large enough effect in the repeat runs; an effect the other way counts as inactive or inconclusive; note: nearly all actives have a fitted effect of over 50% in size)
Procedure, shortened: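 Same-well multiplex: following 16 h treatment of HEK 293T cells carrying a UAS-driven beta-lactamase reporter with compound and agonist (3 nM final), and a 2 h FRET substrate step, CellTiter-Glo was added and luminescence read after 30 min.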

[11] = qHTS assay to identify small molecule agonists of the NFkB signaling pathway - cell viability counter screen (AID 1159515); note: series mostly up to about 61 µM; nearly all actives have a fitted effect of over 55% in size
Procedure, shortened: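 Using the same wells as the NFkB reporter read, ME-180 NFkB-bla cells given compounds for 5 hr were assessed for viability via CellTiter-Glo, with luminescence taken after a 30 min room-temperature incubation.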

[12] = qHTS assay to identify small molecule agonists of the endoplasmic reticulum stress response signaling pathway (AID 1159516; active = well fitted activation curve with a large enough effect in the signal ratio in the repeat runs, not every such curve was filed as active; the % refers to the signal ratio)
Procedure, shortened: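 An ESRE-bla HeLa cell assay: compounds were pin-transferred from DMSO onto overnight-plated cells and left 5 hr at 37 C. Substrate was then loaded for 2 hr at room temperature before reading fluorescence at 460 nm and 530 nm.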

[13] = qHTS assay to identify small molecule agonists of the endoplasmic reticulum stress response signaling pathway - cell viability counter screen (AID 1159517)
Procedure, shortened: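 Counter-screen wells were identical to the reporter wells. Cells were plated at 1,500 per well and dosed for 5 hr, then read for luminescence 30 min after CellTiter-Glo addition.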

[14] = target: Nuclear receptor ROR-gamma (Homo sapiens) (UniProt P51449); assay: qHTS assay to identify small molecule antagonists of the retinoid-related orphan receptor gamma (ROR-gamma) signaling pathway (AID 1159521; active = well fitted curve in the direction sought with a large enough effect in the repeat runs; an effect the other way counts as inactive or inconclusive)
Procedure, shortened: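 Inducible-expression reporter assay: doxycycline (1 uM final) switched on RORγ in CHO cells bearing a ROR response element-luciferase construct, with test compounds present from 2 h beforehand. Decreased luminescence after 16 h defined antagonist activity.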

[15] = qHTS assay to identify small molecule agonists of the AP-1 signaling pathway - cell viability counter screen (AID 1159525); note: nearly all actives have a fitted effect of over 55% in size
Procedure, shortened: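 AP-1-bla ME-180 cells in Opti-MEM with 0.5% dialyzed FBS, compound exposure 5 h at 37 C in 15-point titration. Viability read in the same wells as ATP content by CellTiter-Glo luminescence, normalised to tetra-n-octylammonium bromide and DMSO controls.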

[16] = qHTS assay to identify small molecule agonists of the AP-1 signaling pathway (AID 1159526)
[17] = target: Retinoic acid receptor RXR-alpha (Homo sapiens) (UniProt P19793); assay: qHTS assay to identify small molecule agonists of the RXR signaling pathway (AID 1159527); note: nearly all actives have a fitted effect of over 35% in size
Chain of Retinoic acid receptor RXR-alpha (Homo sapiens) (P19793 whole entry, looked up): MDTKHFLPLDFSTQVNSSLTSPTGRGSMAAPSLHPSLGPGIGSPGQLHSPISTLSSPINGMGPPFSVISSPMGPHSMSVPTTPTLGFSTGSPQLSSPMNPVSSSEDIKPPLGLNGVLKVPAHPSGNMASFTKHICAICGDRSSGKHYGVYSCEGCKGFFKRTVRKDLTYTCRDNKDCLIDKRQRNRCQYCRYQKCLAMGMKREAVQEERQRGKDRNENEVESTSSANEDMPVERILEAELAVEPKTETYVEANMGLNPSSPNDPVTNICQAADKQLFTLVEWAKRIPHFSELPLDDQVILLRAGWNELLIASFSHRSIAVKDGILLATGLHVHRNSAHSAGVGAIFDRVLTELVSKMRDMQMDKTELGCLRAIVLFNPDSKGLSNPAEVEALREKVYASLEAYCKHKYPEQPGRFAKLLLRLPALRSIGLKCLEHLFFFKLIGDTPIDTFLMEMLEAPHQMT
Procedure, shortened: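 Compounds in DMSO were added to RXR-alpha-UAS-bla HEK 293T cells kept in 2% charcoal-stripped serum, and incubated 16 hr at 37 C with 5% CO2. Reporter signal came from a 2 hr B/G FRET substrate step.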

Measured: Potency

O=[N+]([O-])c1ccccc1C(F)(F)F
inactive: all assays above

CC(=O)c1nccs1
inactive: all assays above

CCc1cccc(CC)c1N
not listed: [7] | [8]
inactive: all other assays above

COc1ccc(N)c(OC)c1
not listed: [3] | [4]
inactive: all other assays above

O=C1CCCCCCCCCCC1
not listed: [3] | [7] | [8]
inactive: all other assays above

CN1CCCC1=O
not listed: [2] | [4]
inactive: all other assays above

N#CCC(=O)O
inactive: all assays above

NC(=O)NC(N)=O
not listed: [3] | [7] | [8]
inactive: all other assays above

CC(=O)OCCC(C)C
not listed: [7] | [8]
inactive: all other assays above

Brc1ccc(Oc2ccc(Br)cc2)cc1
not listed: [17]
inactive: all other assays above
